Test results as given in PubChem BioAssay (EPA / NIEHS).
Inconclusive results are not listed. Activity calls are given as the source filed them. How the source made its calls, unless noted: active means hit-call score of the fitted dose curve at least 0.9, where 1 is the maximum; inactive means score below 0.9.

Key:
[1] = target: Estrogen receptor (Homo sapiens) (UniProt P03372); experiment: CCTE_Deisenroth_AIME_384WELL_LUC_Active: CCTE's 384-well Estrogen Receptor Transactivation Assay with AIME metabolic competence (ERTA luciferase; metabolism positive), Deisenroth Lab (AID 2284030; active means hit-call score of the fitted dose curve at least 0.9, where 1 is the maximum)
Estrogen receptor (Homo sapiens), sequence (P03372 whole entry, looked up): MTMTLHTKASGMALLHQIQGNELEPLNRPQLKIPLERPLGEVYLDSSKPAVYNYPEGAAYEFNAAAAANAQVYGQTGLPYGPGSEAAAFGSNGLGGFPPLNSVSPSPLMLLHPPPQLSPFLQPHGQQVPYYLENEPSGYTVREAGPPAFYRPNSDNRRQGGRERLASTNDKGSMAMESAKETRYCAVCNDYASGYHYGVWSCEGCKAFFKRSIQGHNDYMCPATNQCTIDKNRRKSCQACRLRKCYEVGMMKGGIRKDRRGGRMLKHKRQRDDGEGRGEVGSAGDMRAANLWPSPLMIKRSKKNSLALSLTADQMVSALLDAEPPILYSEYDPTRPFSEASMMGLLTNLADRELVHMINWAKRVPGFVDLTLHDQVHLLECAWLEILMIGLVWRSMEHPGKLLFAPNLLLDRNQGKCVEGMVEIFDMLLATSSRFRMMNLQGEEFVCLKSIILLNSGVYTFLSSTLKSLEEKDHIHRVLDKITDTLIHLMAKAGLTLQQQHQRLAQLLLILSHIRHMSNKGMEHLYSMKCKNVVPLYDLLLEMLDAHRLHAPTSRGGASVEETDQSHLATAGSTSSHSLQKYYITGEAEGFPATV
In short: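 Estrogenic luciferase signal in VM7Luc4E2 cells is measured at 24 hour, after chemicals have been preconditioned 2 hours with PB/BNF-induced rat hepatic S9 in alginate. Gain of signal is fitted relative to 17beta-estradiol, across 0.002 - 200 uM.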

[2] = CCTE_Deisenroth_AIME_384WELL_CTox_Active: Cytotoxicity Assessment (CTOX) in CCTE's 384-well Estrogen Receptor Transactivation Assay with AIME metabolic competence (metabolism positive), Deisenroth Lab (AID 2284037; active means hit-call score of the fitted dose curve at least 0.9, where 1 is the maximum;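 further: activity means signal loss indicating cell death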)
In short: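 Cytotoxicity in VM7Luc4E2 breast cells, 24 hour, measured as protease-substrate fluorescence loss, after 2-hour metabolic conditioning with induced rat hepatic S9 in alginate microspheres. Concentrations 0.002 - 200 uM, 10 points, bidirectional fitting.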

[3] = target: Estrogen receptor (Homo sapiens) (UniProt P03372); experiment: CCTE_Deisenroth_AIME_384WELL_LUC_Inactive: CCTE's 384-well Estrogen Receptor Transactivation Assay without AIME metabolic competence (ERTA luciferase; metabolism negative), Deisenroth Lab (AID 2284038; active means hit-call score of the fitted dose curve at least 0.9, where 1 is the maximum;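 further: VM7Luc4E2 breast cells given medium preincubated 2 h with S9-free microspheres; hits raise estrogen receptor luciferase signal so potencies reflect agonists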)
In short: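 Metabolism-negative mode: chemicals (10-point, 0.002–200 uM) held 2 h with alginate-water microspheres, then conditioned medium applied to VM7Luc4E2 cells for 24 h. Luciferase induction referenced to 17beta-estradiol.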

[4] = CCTE_Deisenroth_AIME_384WELL_CTox_Inactive: Cytotoxicity Assessment (CTOX) in CCTE's 384-well Estrogen Receptor Transactivation Assay without AIME metabolic competence (metabolism negative), Deisenroth Lab (AID 2284039; active means hit-call score of the fitted dose curve at least 0.9, where 1 is the maximum;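 further: cell viability via live-cell protease substrate cleaved to fluorescent probe; cells exposed 24 h to medium preincubated 2 h with alginate-water beads without S9; loss of fluorescence signal means loss of viability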)
In short: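 Fluorescent protease-substrate viability readout after 24 h exposure of VM7Luc4E2 cells to conditioned medium. Chemicals (0.002–200 uM) first sat 2 h over alginate-water beads, no S9. Data fitted bidirectionally, loss of signal meaning viability loss.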

[5] = target: Estrogen receptor (Homo sapiens) (UniProt P03372); experiment: CCTE_Deisenroth_AIME_384WELL_LUC_Shift: CCTE's 384-well Estrogen Receptor Transactivation Assay with AIME metabolic competence data shift (ERTA luciferase; difference in metabolism positive and negative), Deisenroth Lab (AID 2284041);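 further: shift is response with S9 minus without S9 so positive means metabolism raised ER signal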
In short: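 Test chemicals (0.002–200 uM, 10-point) were pre-incubated 2 h with alginate microspheres containing phenobarbital/beta-naphthoflavone-induced male Sprague Dawley rat liver S9 or water, then medium was transferred to VM7Luc4E2 cells for 24 h luciferase readout; shift = S9-positive minus S9-negative normalized response.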

[6] = CCTE_Shafer_MEA_dev_firing_rate_mean: CCTE's Neural Network Formation Assay for Mean Firing Rate, Shafer Lab (AID 2284031);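 on AC50: curve fitted for loss of firing so AC50 reflects decreased mean firing rate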
In short: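 Primary rat cortical neurons on 48-well MEA plates, exposed from plating day 0 with dosing renewed on DIV 5 and 9. Mean well firing rate over active electrodes, recorded days 5, 7, 9, 12, summarised as trapezoidal AUC.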

[7] = CCTE_Shafer_MEA_dev_per_burst_spike_percent: CCTE's Neural Network Formation Assay for Percent of Spikes in a Burst, Shafer Lab (AID 2284032);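 on AC50: fitted as a decrease in burst spike percentage below DMSO baseline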
In short: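 Rat primary cortical neurons on 16-electrode MEA wells, dosed from plating day 0 for 12 days with renewal on DIV 5 and 9; spikes-in-bursts percentage averaged over bursting electrodes, collapsed as AUC across days 5, 7, 9, 12; loss direction versus DMSO.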

[8] = CCTE_Shafer_MEA_dev_burst_duration_mean: CCTE's Neural Network Formation Assay for Mean Burst Duration, Shafer Lab (AID 2284045);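 on AC50: curve fitted for loss meaning shorter burst duration than DMSO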
In short: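 Read-out: average first-to-last-spike interval within single-electrode bursts, averaged over bursting electrodes per well, then summarised as area under the curve across days 5, 7, 9 and 12. Developing rat cortical networks were exposed from day 0.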

[9] = CCTE_Shafer_MEA_dev_interburst_interval_mean: CCTE's Neural Network Formation Assay for Mean Interburst Interval, Shafer Lab (AID 2284046);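 further: well-mean interburst interval of bursting electrodes as AUC over four recording days; curve fitted for decrease in interburst interval relative to DMSO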
In short: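 Primary rat cortical neurons on PEI-coated 48-well MEA plates (laminin added with cells at plating) (16 electrodes/well), exposed from plating day 0 with renewal at DIV 5 and 9. Mean inter-burst interval averaged over bursting electrodes, AUC across days 5, 7, 9, 12; DMSO baseline.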

[10] = CCTE_Shafer_MEA_dev_network_spike_number: CCTE's Neural Network Formation Assay for Number of Network Spikes, Shafer Lab (AID 2284048);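 further: synchronized bursts across electrodes counted on days 5 7 9 12 and integrated as AUC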;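 on AC50: fit as a loss of signal meaning fewer network spikes than DMSO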
In short: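 Developing networks of primary rat cortical neurons are treated over 12 days starting at plating, with media and compound fully replaced on DIV 5 and 9. Network spike counts from four recording days are integrated as trapezoidal AUC.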

[11] = CCTE_Shafer_MEA_dev_active_electrodes_number: CCTE's Neural Network Formation Assay for Number of Active Electrodes, Shafer Lab (AID 2284040; active means hit-call score of the fitted dose curve at least 0.9, where 1 is the maximum;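 on AC50: potency for loss of active electrodes versus DMSO so lower counts are hits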)
In short: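 Primary rat cortical neurons on 16-electrode MEA wells, exposed from day 0 through day 12 with compound renewed at DIV 5 and 9 feeds. Active electrodes (mean firing ≥5 spikes/min) counted at DIV 5, 7, 9, 12; trapezoidal AUC across days, loss-of-signal versus DMSO.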

[12] = CCTE_Shafer_MEA_dev_bursting_electrodes_number: CCTE's Neural Network Formation Assay for Number of Bursting Electrodes, Shafer Lab (AID 2284043; active means hit-call score of the fitted dose curve at least 0.9, where 1 is the maximum;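 on AC50: potency is for loss of bursting electrodes relative to DMSO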)
In short: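 Read-out is the per-well number of electrodes bursting at least once every 2 minutes, recorded on days 5, 7, 9 and 12 and collapsed by trapezoidal area under the curve. Cultures were primary rat cortical neurons on MEA plates, treated continuously from plating.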

[13] = target: Estrogen receptor (Homo sapiens) (UniProt P03372); experiment: CCTE_Deisenroth_AIME_96WELL_LUC_Active: CCTE's 96-well Estrogen Receptor Transactivation Assay with AIME metabolic competence (ERTA luciferase; metabolism positive), Deisenroth Lab (AID 2284023; active means hit-call score of the fitted dose curve at least 0.9, where 1 is the maximum)
In short: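 Chemicals pre-incubated 2 h with alginate-immobilized phenobarbital/beta-naphthoflavone-induced male Sprague Dawley rat liver S9, then medium transferred to VM7Luc4E2 cells for 24 h luciferase read-out. 10-point series 0.002 - 200 uM; fitted relative to 17beta-estradiol.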

[14] = target: Estrogen receptor (Homo sapiens) (UniProt P03372); experiment: CCTE_Deisenroth_AIME_96WELL_LUC_Inactive: CCTE's 96-well Estrogen Receptor Transactivation Assay without AIME metabolic competence (ERTA luciferase; metabolism negative), Deisenroth Lab (AID 2284025; active means hit-call score of the fitted dose curve at least 0.9, where 1 is the maximum)
In short: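 VM7Luc4E2 breast cells, luciferase read 24 h after dosing with medium pre-incubated 2 h on alginate-water lids (metabolism negative). 10-point series 0.002–200 uM, single technical replicate, n≥4; fit relative to 17beta-estradiol.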

[15] = CCTE_Deisenroth_AIME_96WELL_CTox_Active: Cytotoxicity Assessment (CTOX) in CCTE's 96-well Estrogen Receptor Transactivation Assay with AIME metabolic competence (metabolism positive), Deisenroth Lab (AID 2284028; active means hit-call score of the fitted dose curve at least 0.9, where 1 is the maximum)
In short: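 Chemicals (0.002–200 uM) were first incubated 2 h with alginate-immobilized phenobarbital/beta-naphthoflavone-induced male rat liver S9; conditioned medium then went onto VM7Luc4E2 cells for 24 h, with viability read by protease-substrate fluorescence, fitted bidirectionally.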

[16] = CCTE_Deisenroth_AIME_96WELL_CTox_Inactive: Cytotoxicity Assessment (CTOX) in CCTE's 96-well Estrogen Receptor Transactivation Assay without AIME metabolic competence (metabolism negative), Deisenroth Lab (AID 2284029; active means hit-call score of the fitted dose curve at least 0.9, where 1 is the maximum)
In short: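 Chemicals (0.002 - 200 uM, 10 points) incubated 2 h with alginate-water microspheres (no S9), then medium moved onto VM7Luc4E2 cells for 24 h. Viability by protease-substrate cleavage to fluorescent probe; bidirectional fitting.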

[17] = CCTE_Shafer_MEA_acute_network_burst_percentage: CCTE's Neural Acute Assay for Percentage of Network Bursts, Shafer Lab (AID 2284022);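 further: curves fitted for loss so actives lower network burst percentage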
In short: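 On DIV 13 or 15, at least three wells of rat cortical neurons per compound are dosed at 0.03-40 uM. Spontaneous firing is detected at 8x rms noise for 40 min before and after dosing at 37 C. The percent change in network-burst spike share is reported.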

[18] = CCTE_Shafer_MEA_acute_cross_correlation_area: CCTE's Neural Acute Assay for Area of Cross Correlation, Shafer Lab (AID 2284024);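 further: area under pooled inter-electrode spike cross-correlation near zero lag as percent change from own baseline; curves fitted for loss of cross-correlation area so actives lower synchrony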
In short: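 Extracellular recordings from cultured rat cortical neurons measure network synchrony as cross-correlation area; each well's post-compound value (0.03-40 uM, 40 min) is compared with its own 40 min baseline to give percent change.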

[19] = CCTE_Shafer_MEA_acute_cross_correlation_HWHM: CCTE's Neural Acute Assay for Cross Correlation at Half Width at Half Maximum, Shafer Lab (AID 2284026);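 further: percent change per well from pre-dose baseline in spike cross-correlogram half width; hits are a decrease in cross-correlogram half width relative to DMSO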
In short: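 Percent change in cross-correlogram half width at half maximum, narrower meaning more synchrony, was derived per well from paired 40-min recordings before and during exposure to 0.03-40 uM compound in rat cortical cultures at 37 C.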

[20] = CCTE_Shafer_MEA_acute_synchrony_index: CCTE's Neural Acute Assay for Synchrony, Shafer Lab (AID 2284027);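 further: network synchrony index of spontaneous spiking in primary rat cortical neurons on MEAs; fitted for loss of signal so actives lower synchrony relative to DMSO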
In short: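 Primary rat cortical neurons on 48-well MEAs, dosed at 0.03–40 uM on DIV 13 or 15. Spikes are recorded for 40 min at 37C before and after exposure, and synchrony index (0–1) is expressed as percent change from baseline per well.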

Measured: AC50

O=C1C=CC(=O)N1c1ccccc1
inactive: [1] | [2] | [3] | [4] | [5]

OC(O)C(F)(F)C(F)(F)F
inactive: [6] | [7] | [8] | [9] | [10]

OCC1CCCO1 (centres undefined)
inactive: [1] | [3] | [5]

O=C(O)C(F)(F)C(F)(F)C(F)(F)OC(F)(F)F
inactive: [6] | [7] | [8] | [9] | [10]

CCN(CCO)S(=O)(=O)C(F)(F)C(F)(F)C(F)(F)C(F)(F)C(F)(F)C(F)(F)C(F)(F)C(F)(F)F
inactive: [6] | [7] | [11] | [12] | [8] | [9] | [10]

NC(=O)C(F)(F)C(F)(F)C(F)(F)C(F)F
inactive: [6] | [7] | [8] | [9] | [10]

C=CC(=O)OCCC(F)(F)C(F)(F)C(F)(F)C(F)(F)F
inactive: [6] | [7] | [11] | [12] | [8] | [9] | [10]

FC(F)(F)C(F)(F)C(F)(F)C(F)(F)C(F)(F)C(F)(F)C(F)(F)CCI
inactive: [6] | [7] | [11] | [12] | [8] | [9] | [10]

C=CC(=O)OCC(F)(F)C(F)(F)C(F)(F)COC(=O)C=C
active: [6] 4.71 µM | [7] 4.39 µM | [11] 4.25 µM | [12] 1.52 µM | [8] 3.86 µM | [9] 8.65 µM | [10] 1.18 µM

CCCCC(CC)COC(=O)c1ccc(N(C)C)cc1 (centres undefined)
active: [14] 16.2 µM
inactive: [13] | [15] | [16]

N#Cc1ccccc1O
inactive: [1] | [2] | [3] | [4] | [5]

OCC(F)(F)C(F)(F)C(F)(F)C(F)(F)C(F)(F)C(F)(F)CO
active: [11] 0.65 µM
inactive: [6] | [7] | [12] | [8] | [9] | [10]

NC(O)(C(F)(F)F)C(F)(F)F
inactive: [6] | [7] | [11] | [12] | [8] | [9] | [10]

Cc1ccc(O)c(-n2nc3ccccc3n2)c1
inactive: [15] | [16] | [5]
active: [13] 21.7 µM | [14] 10.2 µM | [1] 51.3 µM | [3] 38.2 µM

OCC(F)(F)C(F)(F)C(F)(F)C(F)(F)C(F)(F)C(F)(F)C(F)(F)C(F)(F)CO
inactive: [6] | [7] | [12] | [8] | [9] | [10]
active: [11] 15 µM

CCCCCCCC/C=C\CCCCCCCC(=O)OCC(O)CO (centres undefined)
inactive: [1] | [3] | [4] | [5]

CCN=C1C=CC(=C(c2ccc(N(CC)CC)cc2)c2ccc(N(CC)CC)cc2)c2ccccc21
inactive: [5]
active: [17] 762 nM | [18] 302 nM | [19] 883 nM | [20] 541 nM | [2] 59.1 µM | [4] 57.3 µM

O=C(c1ccccc1)c1ccc(O)cc1O
inactive: [2] | [5]
active: [1] 42.3 µM | [3] 40.3 µM

CC(=O)CCC(C)C
inactive: [1] | [2] | [3] | [4] | [5]

CC(C)OC=O
inactive: [2] | [3] | [4] | [5]

CC(C)(C)c1cc(Cc2cc(C(C)(C)C)c(O)c(C(C)(C)C)c2)cc(C(C)(C)C)c1O
inactive: [1] | [2] | [3] | [5]

OCC(F)(F)C(F)(F)C(F)(F)CO
active: [8] 15 µM
inactive: [6] | [7] | [11] | [12] | [9] | [10]

CCCCCCCC/C=C\CCCCCCCC(=O)N(C)CC(=O)O
inactive: [4] | [5]
active: [2] 124 µM

CCOC(OCC)OCC
inactive: [1] | [2] | [3] | [5]

O=S(=O)(O)CCC(F)(F)C(F)(F)C(F)(F)C(F)(F)F
inactive: [6] | [7] | [11] | [12] | [8] | [9] | [10]

CCCCOC(=O)C(C)O (centres undefined)
inactive: [1] | [2] | [3] | [4] | [5]

CNS(=O)(=O)C(F)(F)C(F)(F)C(F)(F)C(F)(F)C(F)(F)C(F)(F)C(F)(F)C(F)(F)F
inactive: [6] | [7] | [11] | [12] | [8] | [9] | [10]

NC(=O)C(F)(F)C(F)(F)C(F)(F)F
inactive: [6] | [7] | [8] | [9] | [10]

OCCCCC(F)(F)C(F)(F)C(F)(F)C(F)(F)F
inactive: [6] | [7] | [11] | [12] | [8] | [9] | [10]

O=S(=O)(O)CCC(F)(F)C(F)(F)C(F)(F)C(F)(F)C(F)(F)C(F)(F)C(F)(F)C(F)(F)F
inactive: [6] | [7] | [8] | [9] | [10]

OCC(O)CC(F)(F)C(F)(F)C(F)(F)C(F)(F)F (centres undefined)
inactive: [6] | [7] | [11] | [12] | [8] | [9] | [10]

NC(=O)C(F)(F)C(F)(F)C(F)(F)C(F)(F)C(N)=O
inactive: [6] | [7] | [11] | [8] | [9] | [10]

CO[Si](C)(CCC(F)(F)C(F)(F)C(F)(F)C(F)(F)C(F)(F)C(F)(F)F)OC
inactive: [6] | [7] | [8] | [9] | [10]
